Test results as given in paper PMC12136788.
Substitutions are numbered along the chain they refer to. The full ranking holds about 24,000 sequences; the median of “enrichment r” is about 0.99, and the highest 2% start at about 3.7. The list comes from a sample in which the highest values are over-represented; it also holds similar and randomly drawn sequences.

T1: UNK ZnF1-3 (human, UniProt Q9C0B0 31-174)
T1 sequence: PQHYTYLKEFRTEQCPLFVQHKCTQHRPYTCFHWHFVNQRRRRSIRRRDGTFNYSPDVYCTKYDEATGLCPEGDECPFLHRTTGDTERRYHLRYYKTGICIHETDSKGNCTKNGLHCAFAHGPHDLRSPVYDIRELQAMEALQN

B1: 90994690_90994914_4067_CDS_ENSMUSG00000040687_ENSMUST00000111370|mouse|control|control (ssRNA)
RNA: GGGAGUUCUACAGUCCGACGAUCGAGGUACCUGUCGAUCAUUUCCUGAGGACCCUGGUCCAUACCCAUUCCUUCUCUUUCCAACAUUACAGCAUCUAAGAAUGCAUCUUCCCAGAACUGCAUUUGGUCCCAUAAGGUAGAACGCAACAGAGGAUUGAGCAUCA
B2: chr7:130129250:130129251:+_ENSMUSG00000030779_ENSMUST00000052135|mus_mus|FALSE|FALSE (ssRNA)
RNA: GGGAGUUCUACAGUCCGACGAUCCUCCUCUGGUAAGAAGGGUGGUUUCUCUUUCUUCCCGAUUGCAUAGGCCUCUGCAUCUAUAGUUGGUAUUGCAUAUUUUCCAGUGUUUGUAAGCAUUGCACCUUUCAUGUUAGGAUCUUUCAACAGAGGAUUGAGCAUCA
B3: chr14:89338683:89338684:+_ENSG00000165533_ENST00000346301|hu_hu|hu_hu_hu_mus_False|38_98 (ssRNA)
RNA: GGGAGUUCUACAGUCCGACGAUCGUGGUUGUUGUGGACCAGAGCCAGCCUGAAGCAUUGGUGGGCCAAGUUUGUAUCUCCGAUUCCCACAGCUAUGUGUCCCAAGUUGUACCAGACAUCAGCUGCCUCUUCUUCAUUUUCAGCCAACAGAGGAUUGAGCAUCA
B4: chr3:179287964:179287965:+_ENSG00000136518_ENST00000429709|hu_hu|hu_hu_hu_mus_True|68_68 (ssRNA)
RNA: GGGAGUUCUACAGUCCGACGAUCCUUGAGUGGUGAGAUGGCCUCCAUGUUCUCCCUGGGCACGCGGAGAGCAUUAGUGUCUAUGUAGUAGGUGGGCCCGCCCUGCUUGCCUUUGUCACCAUCAAUCUCCAUCAUUGUACUUCCCAACAGAGGAUUGAGCAUCA
B5: chr7:117217587:117217588:+_ENSMUSG00000061079_ENSMUST00000084727|mus_hu|FALSE|FALSE (ssRNA)
RNA: GGGAGUUCUACAGUCCGACGAUCGAUAUAAGCUGUGGUACCAUCUUCCAGCUGAACCGCCUGUAAUGCACUCUGGUCAUAACUAUUACUUUUAGGUAUGGGUACAUGUUGAACAUAGGCCGCAGAACCAUCUUCCAACUGAAUCAACAGAGGAUUGAGCAUCA
B6: chr5:95152273:95152274:-_ENSG00000173221_ENST00000237858|hu_mus|motif|central (ssRNA)
RNA: GGGAGUUCUACAGUCCGACGAUCCAGCCGAGUCAUCAGCUCCCCAGUCUGUUGCAUGGAGAUUAGAUCACUGCAUCCGCCGGUGCAGUCUUUACCUAUGAAGACCCGAGGAACUGUUCUCGCUCCGGUGAGCUGUUGUAAAUACAACAGAGGAUUGAGCAUCA
B7: 12280944_12281064_4437_CDS_ENSMUSG00000032625_ENSMUST00000046121|mouse|control|control (ssRNA)
RNA: GGGAGUUCUACAGUCCGACGAUCGGGCUGGGUGCAGGUUUCCUCCAAAACUAUUUGUUUAUUACCAUCUAUGAUGAGCUCUGUGUUAGCACAGAACUCUUCGUCCACCACUUUGCUGAAAUCCUCAGCUGAGCCAUCACUCACCAACAGAGGAUUGAGCAUCA
B8: 54532588_54532708_162_CDS_ENSMUSG00000073678_ENSMUST00000097739|mouse|control|control (ssRNA)
RNA: GGGAGUUCUACAGUCCGACGAUCGAAUUUAAAUGUAUCCUUUUUUUUUUCCCCUAAAAAAGGGAUGUAAAAAAUCCAAUAUGAAACAGAAAAAGUACACAUGAAAUACAAAAUACACUGUCUGUUUGGCUCUGGAGCAGUUAGCAACAGAGGAUUGAGCAUCA
B9: chr7:75956504:75956505:-_ENSG00000170027_ENST00000307630|hu_mus|FALSE|FALSE (ssRNA)
RNA: GGGAGUUCUACAGUCCGACGAUCAUAGAACUGCAUGUCACUAUAGCAACAUCCAAAACAGAUCAAUCUGUUACAAUCACUAUUUGGUAAAGCAAACUUUACCCCUGAAAGGAAAAAAUUAAAUUAAAAAAAAGAAGUUUAAAACAACAGAGGAUUGAGCAUCA
B10: chr9:37780659:37780660:-_ENSG00000107371_ENST00000396521|hu_hu|FALSE|FALSE (ssRNA)
RNA: GGGAGUUCUACAGUCCGACGAUCGGUUCACCUGAAAAAACCCAUAGUUUUUUGCCUCAACUGACCUGUAAAAAAGUCCACCUAUAUCAACUUUCUGCCAAUCUGGAGAAGAUCUGUUUUCUUUGAUCUGACGUCAUGUGUUCACAACAGAGGAUUGAGCAUCA
B11: chr7:75956504:75956505:-_ENSG00000170027_ENST00000307630|hu_mus|motif|central (ssRNA)
RNA: B9 RNA with U80G, A81G
B12: chr15:79189586:79189587:+_ENSG00000185787_ENST00000426013|hu_hu|motif|central (ssRNA)
RNA: GGGAGUUCUACAGUCCGACGAUCUGAAAACACUGGCAGCAAUUUUGAAAUGAAAAAAAAAAAGAAAGAAGAAAAAAGGAGCGGUUACCCCCUUUUAUUUUUUCUCUGUUUAAAAUCAAACAGAAAACAAACAUCAAUUGUUAUCAACAGAGGAUUGAGCAUCA
B13: 65006457_65008074_834_CDS_ENSMUSG00000029920_ENSMUST00000031984|mouse|control|control (ssRNA)
RNA: GGGAGUUCUACAGUCCGACGAUCUGUUGAUUCAAUCAACUUUAGAAGAUCACUGUCACUUCUUUGUGGAAACAGUUCCUUCAAUGUCUGAAGCUUAGCAUCUUUAAGAUCUUCCAAUUCUGAAAGGUCUUCCAGUUCUGAACUCAACAGAGGAUUGAGCAUCA
B14: chr15:79189586:79189587:+_ENSG00000185787_ENST00000426013|hu_hu|FALSE|FALSE (ssRNA)
RNA: B12 RNA with G82U, G83A
B15: chr1:225611761:225611762:-_ENSG00000143815_ENST00000272163|hu_mus|hu_hu_hu_mus_True|8_98 (ssRNA)
RNA: GGGAGUUCUACAGUCCGACGAUCCCAGGCCAUCGGCCUCUUACCACUUCACCCUCAACAAACUUCCUACUUGGCAUUUUCUAAAAUUAGUCUGGCCGCGCUCCGGCGGGAACUCCAGCCACUCCAGGGAGAAUAGUAGCAGCCCAACAGAGGAUUGAGCAUCA
B16: 35472726_35489589_359_3pUTR_ENSMUSG00000029840_ENSMUST00000031866|mouse|control|control (ssRNA)
RNA: GGGAGUUCUACAGUCCGACGAUCCUGUCCACAAUCUGCAGCAUAAUGAAGAGGCUUCCUUCCACCCUCUAGUGUCCGGUUGACAUCUUCUCCCUUAGCCACAUAGUCCUUCACCUCAUCCAAGUCUCCGUUUUUCAGGGCCCACAACAGAGGAUUGAGCAUCA
B17: chr17:47010600:47010601:-_ENSG00000159210_ENST00000290330|hu_hu|FALSE|FALSE (ssRNA)
RNA: GGGAGUUCUACAGUCCGACGAUCACUGACAGUCACGUAGCCAUUCUCUGCCAGCUGCAGCACCACGGUGUGAUCCAUAUUGAGCUCAGCUGGAACAGACUGAAUGAGGUAAGUGCCGCCCACAGGGAUGAUGCCGAAGCCAGUCAACAGAGGAUUGAGCAUCA
B18: chr2:217001844:217001845:+_ENSG00000079246_ENST00000392132|hu_hu|FALSE|FALSE (ssRNA)
RNA: GGGAGUUCUACAGUCCGACGAUCGCCGACUUGAGGAUUAGCUCUUUUGUCAUAAGCAUAUCGAACUAUGGCCACCAUGUCUAAGUCAUCCAAAGCAUGAAUCAGGGAGGAAAGUGCAACUGCAGCUGCCUCAUCAUCUCUUGCCAACAGAGGAUUGAGCAUCA
B19: chr21:40768814:40768815:+_ENSG00000182093_ENST00000333781|hu_mus|motif|central (ssRNA)
RNA: GGGAGUUCUACAGUCCGACGAUCCUGGCCUUCCCCUCAGCUGAAAGGGUGGAGAACGAUAGCCACAACUUUGUUACAGACGGAAAUCCAACAGGUGAUUCCAAUUCCACCUGCUACUCGAGUAGGAAAGGCUACCAGGCGGUCCAACAGAGGAUUGAGCAUCA
B20: 96412582_96412966_892_CDS_ENSG00000111144_ENST00000228740|human|control|control (ssRNA)
RNA: GGGAGUUCUACAGUCCGACGAUCGCCACCAUAAGGGAAGGAUGGUGGCAGGACCAAUAGGUCAUACUGUCCCCAUACAUACGGUCCUCCCAGAUCUUCUGCUAUUUUAAGCAUAGAUUCAGUCUCAGAAAACUCAUAAGCAGACAACAGAGGAUUGAGCAUCA
B21: 32585910_32588873_1288_CDS_ENSMUSG00000024381_ENSMUST00000025239|mouse|control|control (ssRNA)
RNA: GGGAGUUCUACAGUCCGACGAUCUGAGAAAGGCCCAGGGGCCUCAAACUGGGAGGGGGUGGUCACGCUGAUCUCAGGGACAAAUGCGUCAUCAAAAAGGCUGAGAAUCUGCUCCUGCUUCAUCUCCUUGGAUGGGGUGUGUUUCAACAGAGGAUUGAGCAUCA
B22: chrX:117107323:117107324:-_ENSG00000003096_ENST00000371878|hu_mus|motif|central (ssRNA)
RNA: GGGAGUUCUACAGUCCGACGAUCUUUGAGCUGCAACAGUACAAAUGGGAUAUAAACCUCAGCAUAGCCUUAGGCCACAGCGGAUAGAGAUCAGUGACUAAAUUCAGCAGCCCGCUUUCCUCCUGUGAAAGCUCUGGCCACACACAACAGAGGAUUGAGCAUCA

target: T1, UNK ZnF1-3; assay: nsRBNS (natural sequence RNA bind-n-seq); RBNS binding buffer (assumed for nsRBNS): 25 mM Tris pH 7.5, 150 mM KCl, 3 mM MgCl2, 0.01% Triton X-100, 500 ug/ml BSA, 20 U/ml SUPERase-In, 4 C; UNK is unkempt and MSI1 is Musashi-1; names of the RNAs are library labels; protein concentration not given here; high values mean tight binding

Binder | binding signal [enrichment R]
B1 | 0.917
B2 | 0.384
B3 | 0.877
B4 | 0.757
B5 | 0.834
B6 | 1.01
B7 | 0.732
B8 | 1.05
B9 | 9.16
B10 | 0.913
B11 | 6.25
B12 | 3.68
B13 | 0.355
B14 | 3.39
B15 | 1.11
B16 | 0.866
B17 | 0.843
B18 | 1.53
B19 | 1.05
B20 | 0.524
B21 | 1.65
B22 | 1.34
